# DT40 TDP1 CPT = qHTS for Inhibitors of human tyrosyl-DNA phosphodiesterase 1 (TDP1): qHTS in cells in presence of CPT. Potency, µM (highest dose often 46.2 µM), for inactives: at the highest dose activity change, negative = growth inhibition, actives largely listed as inhibitors. chicken DT40 Tdp1-/-;hTDP1 cells + 20 nM CPT, ATP luminescence, 48 h. AID 686979, 2013. 420,000 tested, 12% active; further: potency means the concentration at half of the fitted maximal effect; nearly all actives have a fitted effect of over 55% in size
#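 Chicken DT40 Tdp1-/- cells complemented with human TDP1, 400 cells/well, exposed to compounds plus 20 nM camptothecin for at least 48 h at 37 C; viability read as ATP content by CellTiter-Glo luminescence.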
# IL1B secr inh = qHTS for Inhibitors of Inflammasome Signaling: IL-1-beta AlphaLISA Primary Screen; THP-1 LPS/ATP IL-1B secretion, AlphaLISA, 16 h; stronger effect = lower value; activity change, % at 57.5 µM; 360,000 tested, 4.7% active; in the data active means activity change below about -50%; inconclusive means mostly about -30% to -49%
#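 THP-1 cells pretreated 1 hr with compounds (up to 57.5 uM final), then stimulated with LPS (250 ng/mL final) plus ATP (1.25 mM final); secreted IL-1B measured by AlphaLISA after 16 hr, decreased signal indicating inhibition.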
# HT1080-NT tox = qHTS for induction of synthetic lethality in tumor cells producing 2HG: qHTS for the HT-1080-NT fibrosarcoma cell line; 360,000 tested, 1.6% active; Potency, µM (doses to about 46.1 µM), for the others: at the highest dose activity, negative = less viability, actives largely listed as cytotoxic; HT-1080-NT fibrosarcoma viability, CellTiter-Glo ATP luminescence, 48 h;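 further: NT is the 2HG producing partner of a matched IDH1 knockdown line; potency means the concentration at half of the fitted maximal effect; 0% = DMSO-treated cells and -100% = media-only wells without cells; nearly all actives have a fitted effect of over 55% in size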
#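 Viability by CellTiter-Glo luminescence after 48 h compound exposure at 37C of HT-1080-NT cells (750/well, RPMI, 5% FBS). % activity scaled between DMSO wells and medium-only wells, then curve-fitted and categorized by curve class.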
# 12-LOX inh = Primary qHTS assay for inhibitors of human arachidonate 12S-lipoxygenase (ALOX12): Round 2 | Polyunsaturated fatty acid lipoxygenase ALOX12 (Homo sapiens), P18054 | Potency, µM (series often up to 108 µM), for the others: at the highest dose activity change, negative = inhibition, hits mostly inhibitors | 580,000 tested, 1.1% active | purified 12hLO, xylenol orange hydroperoxide absorbance; further: potency means the concentration at half of the fitted maximal effect
# Target sequence (P18054 whole entry, looked up): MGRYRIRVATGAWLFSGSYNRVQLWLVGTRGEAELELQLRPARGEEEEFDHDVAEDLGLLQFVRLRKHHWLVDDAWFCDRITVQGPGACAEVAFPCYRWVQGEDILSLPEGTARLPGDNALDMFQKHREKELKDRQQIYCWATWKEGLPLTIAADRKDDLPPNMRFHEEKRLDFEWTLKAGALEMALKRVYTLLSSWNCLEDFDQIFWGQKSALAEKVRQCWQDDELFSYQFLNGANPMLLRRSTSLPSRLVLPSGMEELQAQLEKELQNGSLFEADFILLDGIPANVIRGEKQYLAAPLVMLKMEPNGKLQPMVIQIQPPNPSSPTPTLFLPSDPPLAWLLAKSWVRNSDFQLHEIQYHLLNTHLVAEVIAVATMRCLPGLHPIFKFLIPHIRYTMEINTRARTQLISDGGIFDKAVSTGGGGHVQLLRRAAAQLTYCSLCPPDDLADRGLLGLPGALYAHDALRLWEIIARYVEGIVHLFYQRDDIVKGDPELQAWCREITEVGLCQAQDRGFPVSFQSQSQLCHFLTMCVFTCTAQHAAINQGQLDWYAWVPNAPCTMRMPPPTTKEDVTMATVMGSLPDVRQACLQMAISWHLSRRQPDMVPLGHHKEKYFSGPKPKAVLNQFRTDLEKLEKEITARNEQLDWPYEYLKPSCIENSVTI
#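 Hydroperoxide product was detected by ferrous iron/xylenol orange as the 573 to 405 nm absorbance ratio. Arachidonic acid at 40 uM (final) was turned over for 30 min at room temperature by 150 nM human 12hLO, pH 7.0 Hepes buffer, after 15 min compound preincubation.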
# DT40 TDP1 no CPT = qHTS for Inhibitors of human tyrosyl-DNA phosphodiesterase 1 (TDP1): qHTS in cells in absence of CPT | AID 686978, 2013 | 420,000 tested, 15% active | DT40 Tdp1-/- hTDP1 cells, no CPT, ATP luminescence, 48 h | Potency, µM (series often up to 46.2 µM), without a hit: at the top dose activity change, negative = growth inhibition, actives largely listed as inhibitors; further: potency means the concentration at half of the fitted maximal effect; nearly all actives have a fitted effect of over 55% in size
#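 Readout: luminescence from CellTiter-Glo after 30 min in the dark at RT. Cells: DT40 Tdp1-/- with stable hTDP1, 400/well. Exposure: compounds alone, ≥48 hr, 37 °C.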
# HT1080 IDH1KD tx = qHTS for induction of synthetic lethality in tumor cells producing 2HG: qHTS for the HT-1080-IDH1KD cell line; HT-1080 IDH1 knockdown viability, ATP luminescence, 48 h; Potency, µM (titrated, usually from 46.1 µM), without a hit: top-dose activity, negative = toxicity, most hits filed as cytotoxic; 360,000 tested, 2% active;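 further: potency means the concentration at half of the fitted maximal effect; 0% = DMSO wells and -100% = cell-free medium wells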
#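 IDH1KD HT-1080 cells, 750/well, RPMI + 5% FBS; compound pinned after 2 h settling; 48 h, 37 °C; CellTiter-Glo luminescence; % activity normalised to DMSO and no-cell wells; curves fitted, classed by r2 and efficacy.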
# Numbers without * were called inactive; ? = inconclusive; · = no result shown; [ ] = dose if it differs, or a comment. The full list was thinned out, with hits kept by preference. Unless noted, the call rests on the fitted dose curve; in most records, active means well fitted curve in the direction sought with a large enough effect; inconclusive means small, poorly fitted or top-dose-only effect, or another doubt; inactive means no such curve, though single readings can be large; an effect the other way counts as inactive or inconclusive. Unless noted, on the % scale 0 is the no-effect control and ±100 the full control effect.
SMILES,DT40 TDP1 CPT,IL1B secr inh,HT1080-NT tox,12-LOX inh,DT40 TDP1 no CPT,HT1080 IDH1KD tx
COc1ccc(-c2nc(-n3c(C)c(C(C)=O)c(C(C)=O)c3C)sc2C)cc1OC,?,2,7%,-15%,?,6%
CC1(C(=O)NS(=O)(=O)C2CC2)CCN(C(=O)c2cc3ccccc3s2)C1 (stereo not given),-3%,-7,2%,-8%,23%,14%
c1ccc(CCNc2ccnc3cc4ccccc4cc23)cc1,5.8µM*,-102*,18µM*,?,7.3µM*,21µM*
CCCCN(C(=O)Cc1ccc(S(=O)(=O)N2CCOCC2)s1)c1ccccc1,?,22,1%,2%,21µM*,8%
CCc1ccc(N(C(=O)c2snc(C(N)=O)c2N)C(C(=O)NCC2CCCO2)c2ccco2)cc1 (stereo not given),23µM*,-24,-1%,?,18µM*,0%
CC1(C)CCC[C@]2(C)[C@H]3Cc4cc(O)ccc4O[C@]3(C)CC[C@@H]12,18µM*,38,?,?,?,?
CC(C)Cn1nc(C(=O)Nc2nnc(Cc3ccccc3)s2)c2ccccc2c1=O,·,·,·,-15%,·,·
COc1cccc(Nc2nc(C(N)CO)cs2)n1 (stereo not given),?,·,-13%,6%,?,-6%
COCCN1CCn2c(nc3cc(NC(=O)c4ccc(OC)cc4)ccc32)C1,21µM*,-7,28%,0%,21µM*,23%
CCc1ccc(-c2cc(C(=O)NCC3CCCO3)c3cc(C)ccc3n2)cc1 (stereo not given),·,·,·,-15%,·,·
O=C1CCN(CCc2ccccc2)CCN1[C@H](COc1ccccc1)Cc1ccccc1,29µM*,?,?,?,11µM*,?
CCc1cccc(NC(=O)c2ccc(Cn3ccn4nc5c(c4c3=O)CCCC5)cc2)c1,·,·,·,39%,·,·
CCn1cnnc1CCNC(=O)c1cc(=O)n(C)c(=O)n1C,·,·,·,5%,·,·
O=C(C[C@H]1C[C@H](C(=O)N2CCOCC2)[C@@]2(CCC3CCCC3)c3[nH]c4ccc(Cl)cc4c3CCN2C1=O)NCC12CC3CC(CC(C3)C1)C2,16µM*,43,1%,-8%,21µM*,1%
CC(Nc1nc(-c2cccnc2)nc2ccccc12)c1ccc(F)cc1 (stereo not given),26µM*,-68*,-27%,-15%,18µM*,?
CCO[C@@H]1OC(C(=O)N2CCCCCCC2)=C[C@H](C2CCCCC2)[C@H]1CCCO,13µM*,-26,6%,5%,?,-7%
Cc1ccc(-n2c(C)cc(/C=c3/sc4nc5ccccc5n4c3=O)c2C)cc1,16µM*,-9,-6%,·,9.2µM*,-6%
COc1ccc(CC(=O)NCC2CCCN(Cc3cc(OC)cc(OC)c3)C2)cc1 (stereo not given),-21%,-50*,1%,5%,-12%,-1%
CC(C)(C)c1ccc(-c2nc(SCCOc3ccc(Cl)cc3)n3[nH]c(=O)cc3n2)cc1,18µM*,·,·,0%,-80%,·
O=C(COC(=O)Cn1cnc2ccccc21)Nc1ccc(Cl)cc1C(F)(F)F,·,·,·,46%,·,·
Cc1ccc(Nc2nc(Nc3ccc(C)c(C)c3)nc(N3CCOCC3)n2)cc1C,15µM*,·,·,-1%,10µM*,·
COc1ccc(-c2c(C#Cc3ccsc3)c3cc(-c4cccc5[nH]ccc45)ccc3n2C)cc1,?,-15,-5%,2%,18µM*,6%
CCN1CCN(c2cc(C)c3cc(NC(=S)N4CC(C)CC(C)C4)ccc3n2)CC1 (stereo not given),?,-89*,?,?,?,16µM*
COc1ccc(N(CC(=O)NCc2ccccc2)S(=O)(=O)c2c(C)n[nH]c2C)cc1,21µM*,-26,15%,-1%,-3%,1%
CC1CCc2c(sc(NC(=O)c3ccccc3)c2C(=O)Nc2ccccc2)C1 (stereo not given),9.2µM*,·,·,0%,21µM*,·
SMILES,DT40 TDP1 CPT,IL1B secr inh,HT1080-NT tox,12-LOX inh,DT40 TDP1 no CPT,HT1080 IDH1KD tx
CC(c1cccs1)N(C)C(=O)Nc1ccc(Cl)cc1 (stereo not given),·,·,·,4%[176 µM],·,·
O=C(Cn1nc2c(cc1=O)CCCCC2)Nc1cccc(Cl)c1,·,·,·,115%,·,·
CCc1ccc(NC(=O)CSc2ccc3nc(-c4ccc(OC)cc4)cn3n2)cc1,?,·,·,-29%,?,·
CCOc1ccc(S(=O)(=O)NCCc2sc(-c3ccc(C)cc3)nc2C)cc1,?,·,·,2%,16µM*,·
CC1Oc2ccc(NC(=O)Cc3ccc(F)cc3)cc2CN(Cc2cc(F)cc(F)c2)C1=O (stereo not given),·,·,·,31%,·,·
O=C(C1=C[C@H](C2CCCCC2)C[C@H](OCc2ccc(CO)cc2)O1)N1CCN(Cc2ccc3c(c2)OCO3)CC1,?,-70*,?,·,?,?
COc1ccccc1CNC(=O)c1oc2ccc(S(=O)(=O)N3CCCCC3)cc2c1C,6.5µM*,·,·,1%,7.3µM*,·
CCN(C(=O)C1CCN(S(=O)(=O)c2cc(Br)cc3c2N(C(C)=O)CC3)CC1)c1cccc(C)c1,?,·,·,-21%,23µM*,·
CN(Cc1ccccc1)C(=O)[C@H]1O[C@H](CCN2CCN(c3ccccc3)CC2)CC[C@@H]1O,·,·,·,38%,·,·
FC(F)(F)c1cccc(-c2ccc(CNC3CC3)o2)c1,·,·,·,-24%,·,·
Nc1nc(SCc2ccccc2)c2ncn(C3OC(CO)C(O)C3O)c2n1 (stereo not given),-15%,-27,28%,-9%,-17%,25%
COc1c(C)cc(C(=O)C2CCCN(S(=O)(=O)N(C)C)C2)cc1C (stereo not given),?,3,-16%,3%,13µM*,-2%
C=CCc1ccccc1OCC(O)CN1CCN(c2ccc(C)cc2)CC1 (stereo not given),?,?,-25%,0.56µM*,?,?
CSc1ccc(C2SCC(=O)N2c2ccc(Br)cc2)cc1 (stereo not given),·,·,·,-5%,·,·
Cc1ccc(C2(c3noc(CN(C)Cc4ccccn4)n3)CCCC2)cc1,?,-1,-2%,4%,16µM*,-9%
CCn1c(=O)c(C(=O)NCc2ccc(Cl)cc2)c(O)c2ccccc21,21µM*,20,2%,4%,?,8%
CC(O)(c1cccc(F)c1)c1nc(-c2ccncc2)cs1 (stereo not given),15µM*,15,?,6%,18µM*,?
CCCCc1ccc(S(=O)(=O)NCCCN2CCCC2=O)cc1,?,14,-19%,-1%,13µM*,5%

# Screens from PubChem.
